An excerpt weighted towards active compounds, which were near 8.1% of everything screened.
KB-V1 MDR tox: KB-V1 MDR subline cytotoxicity | KB-V1 MDR cells viability, CellTiter-Glo, 72 h | Potency, µM (top dose mostly 46.1 µM), usual class: cytotoxic | actives 3.4% (n = 400,000); note: % is set by controls: 0 for no effect and ±100 for the full control effect; nearly all actives have a fitted effect of over 60% in size
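KB-V1 MDR subline cells in DMEM (phenol-red free, 10% FBS) exposed to compounds in qHTS concentration series for 72 h at 37 degrees C. Viability read by CellTiter-Glo luminescence; concentration-effect curves fitted after normalization and correction.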
KB-3-1 cytotox: kills parental KB-3-1 adenocarcinoma cells; Potency, µM (series often up to 46.1 µM), usual class: cytotoxic; KB-3-1 viability, CellTiter-Glo ATP luminescence, 72 h; actives 1.4% (n = 400,000); note: % is set by controls: 0 for no effect and ±100 for the full control effect; nearly all actives have a fitted effect of over 60% in size
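72 h, 37 °C compound treatment of KB-3-1 parental cells; CellTiter-Glo added, 10 min, luminescence read. Data corrected against DMSO-only plates and normalized before curve fitting.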
SW480 rerep: DNA re-replication induction in SW480 cells; AID 624297; SW480 DNA re-replication, Hoechst DNA content imaging, 48 h; actives 1.8% (n = 340,000); Potency, µM (doses to about 46.1 µM), inactives show at the highest dose re-replication activation, hits mostly activators; note: % of control where 0% means no effect; nearly all actives have a fitted effect of over 55% in size
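250 cells/well; 23 nL cpd via pin tool; 48 hr, 37 C, 5% CO2; Hoechst 40 min; imager read of total nuclear intensity, ex 405/em 500-530 nm.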
ELG1 DNA repair: ELG1-dependent DNA repair inhibition | AID 504467 | actives 2.3% (n = 330,000) | HEK293T ELG1-luciferase reporter, luminescence, 16 h; DNA damage induced by 5-fluorouridine | Potency, µM (series often up to 46.1 µM), inactives show at the top dose activity change, negative = inhibition, actives largely listed as inhibitors; note: % is set by controls: 0 for no effect and ±100 for the full control effect; nearly all actives have a fitted effect of over 55% in size
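HEK293T cells expressing luciferase-tagged ELG1 (2,000/well) received 5-Fluorouridine plus compound or DMSO for 16 hr at 37 °C. Luciferase was read by ONE-Glo luminescence after 30 min at room temperature.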
MCF10A rerep: induces DNA re-replication in MCF 10a normal breast cells | MCF 10A DNA re-replication, Hoechst nuclear intensity, 48 h | Potency, µM (series often up to 46.1 µM), without a hit: top-dose activity, positive = re-replication, actives largely listed as activators | actives 2.9% (n = 350,000) | AID 624296; note: % of control where 0% means no effect; nearly all actives have a fitted effect of over 50% in size
* = called active by the depositor; i = inactive; ? = inconclusive; . = not tested or not shown. Calls come from the whole dose curve; as a rule, active = well fitted curve in the direction sought with a large enough effect; inconclusive = small, poorly fitted or top-dose-only effect, or another doubt; inactive = no such curve, though single readings can be large; an effect the other way counts as inactive or inconclusive. Potency is the fitted concentration of half-maximal effect.

SMILES | KB-V1 MDR tox | KB-3-1 cytotox | SW480 rerep | ELG1 DNA repair | MCF10A rerep
O=C1OCC(CO)(CO)N=C1NNc1cc(Cl)ccc1Cl | i | i | -3% | 29% | ?
Cc1cc2ccccc2n1CCNC(=O)C1CCCC1 | 18µM* | i | -4% | -1% | -1%
S=c1[nH]nc(C2CCCCC2)n1/N=C/c1ccc(Cl)cc1 | i | i | ? | 2% | ?
COc1ccc(Cc2noc(CN3CCN(c4ccc(Cl)cn4)CC3)n2)cc1OC | 3.3µM* | ? | 0% | ? | 9%
COc1ccccc1NC(=O)Nc1nc(CC(=O)N2CCN(c3ccccc3F)CC2)cs1 | ? | ? | -429% | 16µM* | ?
COc1ccc(S(=O)(=O)N2N=C(C)Oc3ccccc3C2=O)cc1 | 3.7µM* | 4.6µM* | 4µM* | 15% | 7.9µM*
Cc1cc(C)c(NC(=O)CNC(=O)CN(C)Cc2ccc(Br)s2)c(C)c1 | 16µM* | i | -3% | -5% | 2%
Cc1cc(N=Cc2c(O)n(-c3cccc(C(F)(F)F)c3)c(=O)c3ccccc23)no1 | i | i | -6% | 9.2µM* | -4%
O=C(c1ccc(Nc2cccc(C(F)(F)F)c2)nc1)N1CCCC1 | i | i | -7% | 6% | -6%
COc1ccc2[nH]c3c(c2c1)CCN1C(=O)C(CC(=O)NCC24CC5CC(CC(C5)C2)C4)C[C@H](C(=O)N2CCCCC2)[C@@]31C (some centres not stated) | ? | ? | 1% | 13µM* | ?
O=[N+]([O-])c1ccc(N=Nc2ccc(O)cc2O)cc1 | i | ? | ? | -27% | ?
CCOC(=O)c1[nH]c(C)c(C(=O)NCc2ccc(Cl)cc2)c1C | 23µM* | i | 4% | -20% | ?
O=C(COC(=O)CCNS(=O)(=O)c1ccccc1)NNC(=O)c1ccccc1 | i | i | -108% | 7% | 0%
Cc1ccc2occ(/C=N/NC(=O)c3ccc(Cl)cc3)c(=O)c2c1 | ? | i | -1% | ? | 15%
CC(=O)Nc1ccc(S(=O)(=O)N2CCN(CC3CC4C=CC3C4)CC2)cc1 (configuration not stated) | ? | i | 1.3µM* | -2% | 12%
O=C(CC1CCCC1)NNC(=O)c1ccc(F)cc1 | i | i | -259% | 18% | 18%
Cc1ccc(S(=O)(=O)CCC(=O)Nc2nnc(-c3ccc(F)cc3)o2)cc1 | i | i | ? | 0% | ?
COc1ccc(-c2noc(CCC(=O)NCc3ccc(C)cc3)n2)cc1 | i | i | . | . | .
CCOC(=O)C1=C(C)NC2=C(C(=O)c3ccccc32)C1c1ccc(O)cc1 (configuration not stated) | ? | i | ? | -6% | ?
CCOc1ccccc1CNc1ncnc2ccc(-c3c(C)noc3C)cc12 | i | ? | -2% | 29% | ?
O=C(CSc1nc2cc(C(F)(F)F)ccc2n1Cc1ccccc1)NC1CCS(=O)(=O)C1 (configuration not stated) | ? | i | ? | 5% | 16%
Nc1ncnc2c1ncn2[C@@H]1O[C@H](C(=O)NCCc2ccc(F)cc2)[C@@H](O)[C@H]1O | i | i | . | . | .
O=C(O)COc1ccc(/C=N/NC(=O)c2ccc(-c3csc(Nc4ccc(Cl)cc4)n3)cc2)cc1 | i | i | -11% | 17% | 9.2µM*
CC(=O)c1c(C)[nH]c(C(=O)NNC(=O)COc2ccc(Cl)cc2C)c1C | i | i | -20% | -11% | 7.1µM*
O=C(CN1C(=O)C2(SCC(=O)N2c2cccc(Cl)c2)c2ccccc21)NCc1ccccc1 (configuration not stated) | ? | i | . | . | .
O=C(CCS(=O)(=O)c1ccc(F)cc1)Nc1nnc(-c2ccco2)o1 | i | i | 18µM* | -13% | ?

Screening data as filed in PubChem BioAssay.
